The supplement of paper PMC13380429

Test system: Vero E6 infected with SARS-CoV-2
Test: inhibition of SARS-CoV-2 cytopathic effect; higher = more antiviral protection, active = above 15
Conditions: 48 h

Measured: inhibition of SARS-CoV-2 cytopathic effect

CCOc1ccccc1-n1c(C(C)N2CCN(C(=O)COc3ccc(Cl)cc3)CC2)nc2ccccc2c1=O (stereo not given) [erastin]
inactive: 1 nM -2.42% | 8.33 nM -0.63% | 100 nM -0.86% | 833.33 nM -2.74% | 10000 nM 7.21%

CC(=O)OCC1=C(C(=O)O)N2C(=O)[C@@H](NC(=O)CCCC(N)C(=O)O)C2SC1 (stereo not given in full) [cephalosporin-c-zn]
inactive: 1 nM -4.01% | 8.33 nM -0.13% | 100 nM -2.05% | 833.33 nM 3.87% | 10000 nM 1.87%

CC(=O)O[C@H]1C[C@H](O[C@H]2[C@@H](O)C[C@H](O[C@H]3[C@@H](O)C[C@H](O[C@H]4CC[C@@]5(C)[C@H](CC[C@@H]6[C@@H]5C[C@@H](O)[C@]5(C)[C@@H](C7=CC(=O)OC7)CC[C@]65O)C4)O[C@@H]3C)O[C@@H]2C)O[C@H](C)[C@H]1O[C@@H]1O[C@H](CO)[C@@H](O)[C@H](O)[C@H]1O [lanatoside-C]
inactive: 1 nM 0.4% | 8.33 nM -0.46% | 100 nM -8.78% | 833.33 nM -9.54% | 10000 nM -11.4%

CCN(Cc1ccncc1)C(=O)C(CO)c1ccccc1 (stereo not given) [tropicamide]
inactive: 1 nM 2.76% | 8.33 nM 4.91% | 100 nM 3.33% | 833.33 nM 3.81% | 10000 nM -2.47%

Cc1nc(Nc2ccc(F)cc2)nc(N2CCc3ccccc3C2C)c1C (stereo not given) [revaprazan]
inactive: 1 nM 0.41% | 8.33 nM 1.64% | 100 nM 2.31% | 833.33 nM 1.17% | 10000 nM 1.72%

Cc1ccc(O)c(N=Nc2ccccc2)n1
inactive: 1 nM -2.81% | 8.33 nM -4.41% | 100 nM -3.53% | 833.33 nM 0.01% | 10000 nM 3.77%

O=c1ccn([C@@H]2O[C@H](CO)[C@@H](O)[C@H]2O)c(=O)[nH]1 [uridine]
inactive: 1 nM 0.24% | 8.33 nM 0.14% | 100 nM 0.2% | 833.33 nM -1.16% | 10000 nM 2.27%

COc1cc(Oc2ccnc3cc(OC)c(OC)cc23)ccc1NC(=O)NC(C)c1nccs1 (stereo not given)
inactive: 1 nM -1.6% | 8.33 nM 0.95% | 100 nM 1.7% | 833.33 nM 0.48% | 10000 nM -1.8%

C/C=C(/C(=C/C)c1ccc(O)cc1)c1ccc(O)cc1 [dienestrol]
inactive: 1 nM 2% | 8.33 nM -0.9% | 100 nM -0.85% | 833.33 nM 0.84% | 10000 nM 1.6%

COc1cc2nc(N3CCCN(C)CC3)nc(NC3CCN(Cc4ccccc4)CC3)c2cc1OC
inactive: 1 nM 0.59% | 8.33 nM 0.41% | 100 nM -2.3% | 833.33 nM 1.53% | 10000 nM 11.7%

O=C(O)CCC(=O)Nc1ccc(S(=O)(=O)Nc2nccs2)cc1 [succinylsulfathiazole]
inactive: 1 nM -0.25% | 8.33 nM 0.46% | 100 nM 0.51% | 833.33 nM 0.85% | 10000 nM -0.56%

Cc1c(I)c(=O)n(-c2ccccc2)n1C [iodoantipyrine]
inactive: 1 nM -0.48% | 8.33 nM -2.57% | 100 nM -0.75% | 833.33 nM -0.95% | 10000 nM 1.55%

Cc1cnc(C(=O)N[C@H]2CCCCC/C=C\[C@@H]3C[C@@]3(C(=O)NS(=O)(=O)C3CC3)NC(=O)[C@@H]3C[C@@H](Oc4nc5ccccc5c5ccccc45)CN3C2=O)cn1 [paritaprevir]
inactive: 1 nM -1.75% | 8.33 nM -2.06% | 100 nM -0.72% | 833.33 nM 0.24% | 10000 nM 1.71%

CCn1ccnc1CC1COc2ccccc2O1 (stereo not given) [imiloxan]
inactive: 1 nM 2% | 8.33 nM -0.87% | 100 nM -0.32% | 833.33 nM 4.69% | 10000 nM -0.13%

Cc1ccc2c(c1)c1c(n2CCc2ccc(C)nc2)CCN(C)C1 [latrepirdine]
inactive: 1 nM 1.25% | 8.33 nM -0.5% | 100 nM -0.92% | 833.33 nM 0.73% | 10000 nM 0.87%

Cc1ccc2c(c1)=C(c1ccccc1)C(C1=NN(C(=O)CCC(=O)O)C(c3ccc(Br)cc3)C1)C(=O)N=2 (stereo not given)
inactive: 1 nM -0.42% | 8.33 nM -0.1% | 100 nM 2.84% | 833.33 nM 3.61% | 10000 nM 0.79%

O=C1C=Cc2cc(Br)ccc2C1=O [bonaphthone]
inactive: 1 nM -0.83% | 8.33 nM 0.78% | 100 nM -2.18% | 833.33 nM -1.56% | 10000 nM -2.53%

Cc1ccc(S(=O)(=O)NC(=O)NN2CC3CCCC3C2)cc1 (stereo not given) [gliclazide]
inactive: 1 nM 0.85% | 8.33 nM 1.91% | 100 nM 1.12% | 833.33 nM 2.55% | 10000 nM 2.6%

Nc1c2c(nc3c1CCC3)CCCC2 [ipidacrine]
inactive: 1 nM 1.46% | 8.33 nM 1.94% | 100 nM 1.19% | 833.33 nM 0.32% | 10000 nM 3.14%

CC(C)C[C@H](NC(=O)[C@@H](O)[C@H](N)Cc1ccccc1)C(=O)O [ubenimex]
inactive: 1 nM -0.51% | 8.33 nM -0.09% | 100 nM 2.6% | 833.33 nM 0.25% | 10000 nM 1.71%

CSc1cc2c(cc1C(F)(F)F)N(C(=O)Nc1cccnc1)CC2
inactive: 1 nM -0.31% | 8.33 nM -3.61% | 100 nM 1.56% | 833.33 nM 1.75% | 10000 nM 0.95%

CN(C)C(=O)Oc1ccc[n+](C)c1 [mestinon]
inactive: 1 nM 4.06% | 8.33 nM -0.26% | 100 nM 0.13% | 833.33 nM -2.1% | 10000 nM -1.86%

CN(C)CCCN1c2ccccc2Sc2ccccc21 [promazine]
inactive: 1 nM 2.47% | 8.33 nM -1.16% | 100 nM 0.93% | 833.33 nM 0.57% | 10000 nM -0.38%

O=C(CCCCCCNC(=O)c1cnc(N(c2ccccc2)c2ccccc2)nc1)NO
inactive: 1 nM -0.34% | 8.33 nM -1.04% | 100 nM 2.13% | 833.33 nM -4.05% | 10000 nM -10.5%

CCOC(=O)c1ccccc1OC(=O)CCCCCCCC(=O)Oc1ccccc1C(=O)OCC
inactive: 1 nM 6.82% | 8.33 nM 0.93% | 100 nM -6.73% | 833.33 nM -0.1% | 10000 nM -6.2%

NC(=O)c1cccc2cn(-c3ccc([C@@H]4CCCNC4)cc3)nc12 [niraparib]
inactive: 1 nM -0.28% | 8.33 nM 0.08% | 100 nM -1.61% | 833.33 nM 3.39% | 10000 nM 5.55%

C[C@]12CCC(=O)C=C1CC[C@@H]1[C@@H]2CC[C@@]2(C)[C@H]1CC[C@]2(C)O [17-alpha-Methyltestosterone]
inactive: 1 nM 0.59% | 8.33 nM 1.3% | 100 nM -0.05% | 833.33 nM 1.19% | 10000 nM 1.92%

Fc1ccc(-n2cc(CCCCN3CCC4(CC3)OCc3ccccc34)c3ccccc32)cc1 [siramesine]
inactive: 1 nM 0.05% | 8.33 nM 1.88% | 100 nM 1.49% | 833.33 nM 4.24%
active: 10000 nM 28.7%

Cc1cc(OCc2nc(-c3ccccc3Cl)cs2)ccc1OCC(=O)O [GPR120-modulator-1]
inactive: 1 nM -0.13% | 8.33 nM 2.43% | 100 nM -1.19% | 833.33 nM -1.62% | 10000 nM -2.32%

Cn1ncnc1[C@H]1c2n[nH]c(=O)c3cc(F)cc(c23)N[C@@H]1c1ccc(F)cc1 [talazoparib]
inactive: 1 nM 0.71% | 8.33 nM 2.94% | 100 nM 2.17% | 833.33 nM -0.1% | 10000 nM -3.8%

Nc1nc(=O)n([C@H]2C[C@H](O)[C@@H](CO)O2)cc1Cl [cytochlor]
inactive: 1 nM 0.97% | 8.33 nM 0.46% | 100 nM 0.45% | 833.33 nM 1.92% | 10000 nM -1.33%

C=C1/C(=C\C=C2/CCC[C@]3(C)[C@@H]([C@H](C)/C=C/[C@H](C)C(C)C)CC[C@@H]23)C[C@@H](O)C[C@@H]1O [doxercalciferol]
inactive: 1 nM 0.83% | 8.33 nM 0.03% | 100 nM 0.98% | 833.33 nM 2.04% | 10000 nM 2.69%

CN1CC(=O)NC1=N [creatinine]
inactive: 1 nM 1.26% | 8.33 nM 1.05% | 100 nM -2.37% | 833.33 nM 1.18% | 10000 nM -1.05%

Fc1ccccc1CNCc1ccc(-c2ccnc3[nH]ccc23)cc1
inactive: 1 nM 4.68% | 8.33 nM 2.19% | 100 nM 0.04% | 833.33 nM -1.5% | 10000 nM -7.9%

CCCCc1nc(-c2ccc(OCCCN(CC)CC)cc2)cn1-c1ccc(Oc2ccc(Cl)cc2)cc1 [azeliragon]
inactive: 1 nM 0.74% | 8.33 nM -0.49% | 100 nM 1.43% | 833.33 nM 1.68% | 10000 nM -13.2%

CC(C)NCC(O)c1ccc(N)c(C#N)c1 (stereo not given) [cimaterol]
inactive: 1 nM 6.86% | 8.33 nM 6.95% | 100 nM 10.5% | 833.33 nM 3.99% | 10000 nM 4.49%

Cc1ccc(-c2cc(C(F)(F)F)nn2-c2ccc(S(N)(=O)=O)cc2)cc1 [celecoxib]
inactive: 1 nM 1.41% | 8.33 nM 1.32% | 100 nM 1.91% | 833.33 nM 1.62% | 10000 nM -4.95%

CN(C)CCOc1cc(-c2cn[nH]c2)ccc1NC(=O)C1COc2ccccc2O1 (stereo not given)
inactive: 1 nM -1.4% | 8.33 nM 1.35% | 100 nM 0.53% | 833.33 nM -5.69% | 10000 nM -6.4%

CCC(=O)OCC(=O)[C@@]1(OC(=O)CC)[C@H](C)C[C@H]2[C@H]3[C@H]([C@@H](O)C[C@@]21C)[C@@]1(C)C=CC(=O)C=C1C[C@H]3Cl [alclometasone-dipropionate]
inactive: 1 nM 3% | 8.33 nM 0.48% | 100 nM 1.16% | 833.33 nM 1.07% | 10000 nM -2.92%
